# Laboratory results: PMC11062922 (Nature Chemical Biology, 2023)
# Tests used:
# BUB1 = test system: BUB1; parameters: species or system human, MV4-11 + K-562 + COLO205 + SK-N-BE2 + OVCAR-8; conditions: read-out: apparent Kd; compound concentrations: 100 nM and 1000 nM (sheet 'Samples'), CATDS: 2.1802873020005002E-2; n = 1
# CDC42BPA = test system: CDC42BPA; parameters: species or system human, MV4-11 + K-562 + COLO205 + SK-N-BE2 + OVCAR-8; conditions: read-out: apparent Kd; compound concentrations: 100 nM and 1000 nM (sheet 'Samples'), CATDS: 2.9689579346921902E-2; n = 1
# CDC42BPB = test system: CDC42BPB; parameters: species or system human, MV4-11 + K-562 + COLO205 + SK-N-BE2 + OVCAR-8; conditions: read-out: apparent Kd; compound concentrations: 100 nM and 1000 nM (sheet 'Samples'), CATDS: 2.9604428475736501E-2; n = 1
# CDC42BPG = test system: CDC42BPG; parameters: species or system human, MV4-11 + K-562 + COLO205 + SK-N-BE2 + OVCAR-8; conditions: read-out: apparent Kd; compound concentrations: 100 nM and 1000 nM (sheet 'Samples'), CATDS: 3.5199852415490701E-2; n = 1
# CDC7 = test system: CDC7; parameters: species or system human, MV4-11 + K-562 + COLO205 + SK-N-BE2 + OVCAR-8; conditions: read-out: apparent Kd; compound concentrations: 100 nM and 1000 nM (sheet 'Samples'), CATDS: 2.6746378417374699E-2; n = 1
# CDK4 = test system: CDK4; parameters: species or system human, MV4-11 + K-562 + COLO205 + SK-N-BE2 + OVCAR-8; conditions: read-out: apparent Kd; compound concentrations: 100 nM and 1000 nM (sheet 'Samples'), CATDS: 2.4664855297043799E-2; n = 1
# CLK4 = test system: CLK4; parameters: species or system human, MV4-11 + K-562 + COLO205 + SK-N-BE2 + OVCAR-8; conditions: read-out: apparent Kd; compound concentrations: 100 nM and 1000 nM (sheet 'Samples'), CATDS: 2.52027212323017E-2; n = 1
# DYRK1A = test system: DYRK1A; parameters: species or system human, MV4-11 + K-562 + COLO205 + SK-N-BE2 + OVCAR-8; conditions: read-out: apparent Kd; compound concentrations: 100 nM and 1000 nM (sheet 'Samples'), CATDS: 2.7886290868283401E-2; n = 1
# GSK3A = test system: GSK3A; parameters: species or system human, MV4-11 + K-562 + COLO205 + SK-N-BE2 + OVCAR-8; conditions: read-out: apparent Kd; compound concentrations: 100 nM and 1000 nM (sheet 'Samples'), CATDS: 3.2478486549428802E-2; n = 1
# GSK3B = test system: GSK3B; parameters: species or system human, MV4-11 + K-562 + COLO205 + SK-N-BE2 + OVCAR-8; conditions: read-out: apparent Kd; compound concentrations: 100 nM and 1000 nM (sheet 'Samples'), CATDS: 2.76286010769239E-2; n = 1
# NNT = test system: NNT; parameters: species or system human, MV4-11 + K-562 + COLO205 + SK-N-BE2 + OVCAR-8; conditions: read-out: apparent Kd; compound concentrations: 100 nM and 1000 nM (sheet 'Samples'), CATDS: 2.2589714418096801E-2; n = 1
# PIM1 = test system: PIM1; parameters: species or system human, MV4-11 + K-562 + COLO205 + SK-N-BE2 + OVCAR-8; conditions: read-out: apparent Kd; compound concentrations: 100 nM and 1000 nM (sheet 'Samples'), CATDS: 3.4638112150075201E-2; n = 1
# PKN1 = test system: PKN1; parameters: species or system human, MV4-11 + K-562 + COLO205 + SK-N-BE2 + OVCAR-8; conditions: read-out: apparent Kd; compound concentrations: 100 nM and 1000 nM (sheet 'Samples'), CATDS: 6.9293964383533801E-2; n = 1
# PKN2 = test system: PKN2; parameters: species or system human, MV4-11 + K-562 + COLO205 + SK-N-BE2 + OVCAR-8; conditions: read-out: apparent Kd; compound concentrations: 100 nM and 1000 nM (sheet 'Samples'), CATDS: 0.13828274878435901; n = 1
# PKN3 = test system: PKN3; parameters: species or system human, MV4-11 + K-562 + COLO205 + SK-N-BE2 + OVCAR-8; conditions: read-out: apparent Kd; compound concentrations: 100 nM and 1000 nM (sheet 'Samples'), CATDS: 2.6445492378014E-2; n = 1
# PRKACA = test system: PRKACA; parameters: species or system human, MV4-11 + K-562 + COLO205 + SK-N-BE2 + OVCAR-8; conditions: read-out: apparent Kd; compound concentrations: 100 nM and 1000 nM (sheet 'Samples'), CATDS: 2.2371204771335199E-2; n = 1
# PRKCA = test system: PRKCA; parameters: species or system human, MV4-11 + K-562 + COLO205 + SK-N-BE2 + OVCAR-8; conditions: read-out: apparent Kd; compound concentrations: 100 nM and 1000 nM (sheet 'Samples'), CATDS: 3.9494099322939E-2; n = 1
# PRKCB = test system: PRKCB; parameters: species or system human, MV4-11 + K-562 + COLO205 + SK-N-BE2 + OVCAR-8; conditions: read-out: apparent Kd; compound concentrations: 100 nM and 1000 nM (sheet 'Samples'), CATDS: 4.76963750103866E-2; n = 1
# PRKCD = test system: PRKCD; parameters: species or system human, MV4-11 + K-562 + COLO205 + SK-N-BE2 + OVCAR-8; conditions: read-out: apparent Kd; compound concentrations: 100 nM and 1000 nM (sheet 'Samples'), CATDS: 6.0948363535237499E-2; n = 1
# PRKCI = test system: PRKCI; parameters: species or system human, MV4-11 + K-562 + COLO205 + SK-N-BE2 + OVCAR-8; conditions: read-out: apparent Kd; compound concentrations: 100 nM and 1000 nM (sheet 'Samples'), CATDS: 3.5414471461485103E-2; n = 1
# PRKCQ = test system: PRKCQ; parameters: species or system human, MV4-11 + K-562 + COLO205 + SK-N-BE2 + OVCAR-8; conditions: read-out: apparent Kd; compound concentrations: 100 nM and 1000 nM (sheet 'Samples'), CATDS: 2.3037545247832199E-2; n = 1
# PRKG1 = test system: PRKG1; parameters: species or system human, MV4-11 + K-562 + COLO205 + SK-N-BE2 + OVCAR-8; conditions: read-out: apparent Kd; compound concentrations: 100 nM and 1000 nM (sheet 'Samples'), CATDS: 3.8596421043345E-2; n = 1
# PRKX;PRKY = test system: PRKX;PRKY; parameters: species or system human, MV4-11 + K-562 + COLO205 + SK-N-BE2 + OVCAR-8; conditions: read-out: apparent Kd; compound concentrations: 100 nM and 1000 nM (sheet 'Samples'), CATDS: 4.0324961931199298E-2; n = 1
# Q6ZSR9 = Q6ZSR9 (human, UniProt Q6ZSR9); parameters: species or system MV4-11 + K-562 + COLO205 + SK-N-BE2 + OVCAR-8; conditions: read-out: apparent Kd; compound concentrations: 100 nM and 1000 nM (sheet 'Samples'), CATDS: 2.23637013148167E-2; n = 1
# Chain of Q6ZSR9 (Q6ZSR9 whole entry, looked up): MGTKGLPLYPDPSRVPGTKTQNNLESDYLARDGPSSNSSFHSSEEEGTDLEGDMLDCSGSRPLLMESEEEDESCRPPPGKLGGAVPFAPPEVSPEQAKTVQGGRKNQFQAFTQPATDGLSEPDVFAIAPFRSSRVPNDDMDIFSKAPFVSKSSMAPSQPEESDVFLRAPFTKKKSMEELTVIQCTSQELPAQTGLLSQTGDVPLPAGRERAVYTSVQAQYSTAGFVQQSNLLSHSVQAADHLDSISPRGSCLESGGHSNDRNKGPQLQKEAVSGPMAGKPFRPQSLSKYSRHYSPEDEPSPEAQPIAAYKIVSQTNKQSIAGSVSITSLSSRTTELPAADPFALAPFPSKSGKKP
# ROCK1 = test system: ROCK1; parameters: species or system human, MV4-11 + K-562 + COLO205 + SK-N-BE2 + OVCAR-8; conditions: read-out: apparent Kd; compound concentrations: 100 nM and 1000 nM (sheet 'Samples'), CATDS: 0.20486846489085001; n = 1
# ROCK2 = test system: ROCK2; parameters: species or system human, MV4-11 + K-562 + COLO205 + SK-N-BE2 + OVCAR-8; conditions: read-out: apparent Kd; compound concentrations: 100 nM and 1000 nM (sheet 'Samples'), CATDS: 0.25564914108925302; n = 1
# RPS6KA3 = test system: RPS6KA3; parameters: species or system human, MV4-11 + K-562 + COLO205 + SK-N-BE2 + OVCAR-8; conditions: read-out: apparent Kd; compound concentrations: 100 nM and 1000 nM (sheet 'Samples'), CATDS: 2.2411381111350701E-2; n = 1
# RPS6KA4 = test system: RPS6KA4; parameters: species or system human, MV4-11 + K-562 + COLO205 + SK-N-BE2 + OVCAR-8; conditions: read-out: apparent Kd; compound concentrations: 100 nM and 1000 nM (sheet 'Samples'), CATDS: 2.93060004016619E-2; n = 1
# RPS6KA5 = test system: RPS6KA5; parameters: species or system human, MV4-11 + K-562 + COLO205 + SK-N-BE2 + OVCAR-8; conditions: read-out: apparent Kd; compound concentrations: 100 nM and 1000 nM (sheet 'Samples'), CATDS: 7.09289008095534E-2; n = 1
# RPS6KB1 = test system: RPS6KB1; parameters: species or system human, MV4-11 + K-562 + COLO205 + SK-N-BE2 + OVCAR-8; conditions: read-out: apparent Kd; compound concentrations: 100 nM and 1000 nM (sheet 'Samples'), CATDS: 3.4363243173278199E-2; n = 1
structure (smiles),measurement,setting,value
CCn1c(-c2nonc2N)nc2cncc(C(=O)NCCNC)c21 [GW876790X],potency estimated from few doses,BUB1,2400 nM
same,potency estimated from few doses,CDC42BPA,783 nM
same,potency estimated from few doses,CDC42BPB,790 nM
same,potency estimated from few doses,CDC42BPG,498 nM
same,potency estimated from few doses,CDC7,1080 nM
same,potency estimated from few doses,CDK4,1430 nM
same,potency estimated from few doses,CLK4,1320 nM
same,potency estimated from few doses,DYRK1A,944 nM
same,potency estimated from few doses,GSK3A,612 nM
same,potency estimated from few doses,GSK3B,971 nM
same,potency estimated from few doses,NNT,2030 nM
same,potency estimated from few doses,PIM1,519 nM
same,potency estimated from few doses,PKN1,118 nM
same,potency estimated from few doses,PKN2,35.1 nM
same,potency estimated from few doses,PKN3,1120 nM
same,potency estimated from few doses,PRKACA,2120 nM
same,potency estimated from few doses,PRKCA,378 nM
same,potency estimated from few doses,PRKCB,249 nM
same,potency estimated from few doses,PRKCD,152 nM
same,potency estimated from few doses,PRKCI,491 nM
same,potency estimated from few doses,PRKCQ,1870 nM
same,potency estimated from few doses,PRKG1,399 nM
same,potency estimated from few doses,PRKX;PRKY,361 nM
same,potency estimated from few doses,Q6ZSR9,2130 nM
same,potency estimated from few doses,ROCK1,19.1 nM
same,potency estimated from few doses,ROCK2,13.9 nM
same,potency estimated from few doses,RPS6KA3,2110 nM
same,potency estimated from few doses,RPS6KA4,813 nM
same,potency estimated from few doses,RPS6KA5,113 nM
same,potency estimated from few doses,RPS6KB1,529 nM
